These results are taken from PubChem BioAssay AID1845226 (National Center for Advancing Translational Sciences (NCATS), 2023).

Inconclusive results are not listed. Entries that show only a call come without a potency. The source made the active and inactive calls. Calls come from the whole dose curve; as a rule, active = well fitted inhibition curve with a large enough effect; inconclusive = small, poorly fitted or top-dose-only effect; inactive = no such curve, though single readings can be large or run the other way.
Potency is the fitted concentration of half-maximal effect.

A short description of the test: Confirmatory fluorescence-based thiol-reactive (MSTI) qHTS assay for identification of artifact compounds. Particulars: MSTI thiol-reactivity probe, 1 h; series mostly up to 39.2 µM. The gist of the method: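 Compounds (qHTS) incubated 1 h at room temperature, light-protected, with 4 uM MSTI in 1X PBS pH 7.4, 2% DMSO. Fluorescence at 525/598 nm normalized to Acetyl-MSTI and MSTI, fitted to Hill equation.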
For the compound `Clc1ccccc1CNc1ncnc2nc[nH]c12`, the Potency result was “inactive”.

`O=C(/C=C/c1ccc(O)cc1)OC[C@H]1O[C@@H](Oc2c(-c3ccc(O)cc3)oc3cc(O)cc(O)c3c2=O)[C@H](O)[C@@H](O)[C@@H]1O`: the Potency entry is “inactive”. Take `Nc1ccc(F)cc1F`: the Potency result was “inactive”.

Take `COC(=O)c1c(NC(=O)COc2ccc(C(C)C)cc2)sc2c1CCCC2`: the Potency result was “inactive”. To `Cc1cn(C2CCC(CO)O2)c(=O)[nH]c1=O` (stereo not drawn) belongs “inactive”; to `COc1ccc(NC(=O)c2ccco2)cc1NC(=O)c1ccccc1[N+](=O)[O-]`, “inactive”. The value for `O=C(COc1cccc(Cl)c1)N1CCC(c2nc3ccccc3o2)CC1` was “inactive”. The value for `CCCCn1c(-c2ccc(C)cc2)c(C)n2c3c(=O)n(C)c(=O)n(C)c3nc12` was “inactive”; that for `Cc1ccc(NC(=O)CCn2cccn2)cc1Cl` was “inactive”; that for `Clc1ccccc1Cn1c(-c2cccs2)nc2ccccc21` was “inactive”. For `O=C1CC(c2ccc(O)c(O)c2)Oc2cc(O)cc(O)c21` (stereo not drawn), the Potency result was “inactive”. To `Cc1sc2ncn(CC(=O)N3CCN(c4ccccc4)CC3)c(=O)c2c1S(=O)(=O)N1CCC(C)CC1` belongs “inactive”.

As for `Cn1cc(CN(C(=O)Nc2ccc(Cl)c(Cl)c2)C2CCCCC2)c2ccccc21`, the Potency entry is “inactive”. To `CCCCCCCCCCCCCCCC(=O)N[C@H](CN1CCOCC1)[C@H](O)c1ccccc1` belongs 12200 nM (active); to `COc1cc(O)c2c(c1)oc(=O)c1c3cc(O)c(O)cc3oc21`, 1090 nM (active); to `COc1ccccc1Cc1nc2ccccc2nc1SCC(=O)Nc1c(C)cccc1C`, “inactive”. Consider `CCOc1ccccc1NC(=O)CSc1nc2c(oc3ccccc32)c(=O)n1-c1ccc(F)cc1`, for which the Potency result is “inactive”. `Cc1cc(N[S+](=O)([O-])c2ccc(NC(=O)Cc3ccc(Cl)nc3)cc2)no1`: the Potency entry was “inactive”. On to `COc1ccc(NC(=O)C(=O)Nc2ccc3nc4n(c(=O)c3c2)CCCCC4)c(OC)c1`, for which the Potency entry is “inactive”. To `CCCCOc1ccc(C2C(=O)N(C3CCCCC3)CC(=O)N2CCCC)cc1` (stereo not drawn) belongs “inactive”.

On to `C/C(=C\c1ccc2c(c1)OCO2)C1Nc2cccc3cccc(c23)N1`, for which the Potency was 3070 nM (active). To `CC(C)=CCC/C(C)=C/C=O` belongs “inactive”. The value for `COc1ccc(-c2oc3cc(O[C@@H]4OC(CO)C(O)C(O)C4O)c(OC)c(O)c3c(=O)c2OC)cc1O` (stereo partly drawn) was “inactive”; that for `Clc1ccc(CNc2cc(-c3ccc4c(c3)OCO4)ncn2)cc1` was “inactive”; that for `COc1ccc(-c2cc3ccc(O)c(CN4CCOCC4)c3oc2=O)cc1OC` was “inactive”. As for `Cc1c(C(=O)Nc2ccc(-n3c(C)nc4ccccc4c3=O)cc2)cccc1[N+](=O)[O-]`, the Potency entry was “inactive”. The value for `COc1ccc(OCc2nnc(-c3ccccc3)o2)cc1` was “inactive”.

Turning to `Cc1ccc(OCCn2c(CCNC(=O)c3c(F)cccc3F)nc3ccccc32)cc1`, the Potency result is “inactive”. The value for `O=C(Cn1cc(SCc2ccccc2F)c2ccccc21)N1CCCCC1` was “inactive”; that for `COC(=O)c1cc(NC(=O)c2ccc3c(c2)NC(=O)c2ccccc2S3)cc(C(=O)OC)c1` was “inactive”.

Regarding `Nc1c(N=Nc2ccc([N+](=O)[O-])cc2)c(S(=O)(=O)O)cc2cc(S(=O)(=O)O)c(/C=C/c3ccccc3)c(O)c12`, the Potency is 61.2 nM (active). `C=Cc1ccc(Cn2c(C)c(CNCc3cccc(Br)c3)c(C(=O)O)c2C)cc1`: the Potency entry was “inactive”.

On to `Cc1cc(C)cc(NC(=O)CSc2oc(-c3cccs3)nc2S(=O)(=O)c2ccccc2)c1`, for which the Potency entry was “inactive”.
